# The panel holds about 79,000 compounds, 15% with a hit somewhere; the sample as a whole holds those more often. Values without a mark were called inactive. Active and inactive are the calls of the source. Cut-off read from the data, not from the text of the source: active = growth inhibition above about 70%; inactive = the rest. Where a SMILES comes first, the peptide text is derived from it. [ ]: non-standard residue; d: D form. The star is where a group is joined. Phe(2-OMe) = COc1ccccc1C[CH](N)C(=O)O; Cbz = O=C(OCc1ccccc1)*; OBn = c1ccc(CO*)cc1
# Legend:
# [1] = NCI Yeast Anticancer Drug Screen. Data for the rad50 strain (AID 155);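 note: 0% = growth of vehicle-only cultures of the same strain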; conditions: S. cerevisiae rad50 strain growth inhibition, active compounds read high
# Summary of the method: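 Readout: growth inhibition relative to vehicle-treated cultures. Compound exposure was carried out in a genetically defined yeast strain deficient in DNA damage repair.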
# [2] = NCI Yeast Anticancer Drug Screen. Data for the mec2-1 strain (AID 157); conditions: S. cerevisiae mec2-1 strain, active compounds read high
# Summary of the method: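 Using mec2-1 yeast: add compound, measure growth, express inhibition versus vehicle-treated cultures.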
# [3] = NCI Yeast Anticancer Drug Screen. Data for the sgs1 mgt1 strain (AID 161);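 note: 0% = growth of cultures given vehicle only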; conditions: S. cerevisiae sgs1 mgt1 strain, active compounds read high
# Summary of the method: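 Growth of a repair-deficient yeast mutant was monitored after compound treatment and expressed as inhibition relative to vehicle-treated cultures.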
# [4] = NCI Yeast Anticancer Drug Screen. Data for the cln2 rad14 strain (AID 165);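 note: 0% = growth equal to vehicle treated cultures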; conditions: S. cerevisiae cln2 rad14 strain, active compounds read high
# Summary of the method: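 Yeast strain cln2 rad14, bearing defects in cell cycle control and DNA repair, serves as the test system; values reflect growth inhibition compared with vehicle.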
# [5] = NCI Yeast Anticancer Drug Screen. Data for the bub3 strain (AID 167); conditions: S. cerevisiae bub3 mutant strain, active compounds read high
# Summary of the method: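 Readout: yeast growth inhibition, expressed relative to vehicle-only wells. The test organism is a mutant strain from a panel with lesions in DNA repair or checkpoint genes.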
# [6] = NCI Yeast Anticancer Drug Screen. Data for the mlh1 rad18 strain (AID 175); conditions: S. cerevisiae mlh1 rad18 strain growth inhibition, active compounds read high
# Summary of the method: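 Steps: expose repair-defective yeast to compound; measure growth; express inhibition against vehicle-treated controls.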
# [7] = at 5.0 µM (retest, dose inferred, filed as 0.5)
# [8] = at 50.0 µM (retest, dose inferred, filed as 5.0)
SMILES,"growth inhibition [1, 7]","growth inhibition [1, 8]",growth inhibition ([1]; at 50.0 µM),"growth inhibition [2, 7]","growth inhibition [2, 8]",growth inhibition ([2]; at 50.0 µM),"growth inhibition [3, 7]","growth inhibition [3, 8]",growth inhibition ([3]; at 50.0 µM),"growth inhibition [4, 7]","growth inhibition [4, 8]",growth inhibition ([4]; at 50.0 µM),"growth inhibition [5, 7]","growth inhibition [5, 8]",growth inhibition ([5]; at 50.0 µM),"growth inhibition [6, 7]","growth inhibition [6, 8]",growth inhibition ([6]; at 50.0 µM)
COc1cc(/C=C/C(=N\NC(=O)c2ccccc2)c2sc(Nc3ccc(Cl)c(Cl)c3)nc2C)ccc1O,49%,49%,91.2% (active),29%,29%,89.8% (active),52%,52%,89.7% (active),14%,14%,88.2% (active),28%,28%,90.5% (active),30%,30%,88.9% (active)
C[CH2][Ge]([CH2]C)[CH2]C.C[CH2][Ge]([Cl])[CH2]C.C[CH2][Ge][CH2]C,19%,96% (active),98% (active),15%,98% (active),98.6% (active),23%,96% (active),98.1% (active),8%,94% (active),97% (active),17%,96% (active),98.2% (active),12%,95% (active),98.2% (active)
CC(=O)OC1CCCc2c1nc1ccccc1[n+]2[O-] (configuration not stated),10%,-2%,8.6%,10%,0%,4.55%,6%,1%,0.5%,3%,-3%,28.6%,15%,4%,-10.5%,11%,-5%,5.7%
COC1OC(CBr)C(OC(C)=O)C(OC(C)=O)C1OC(C)=O (configuration not stated),7%,-3%,5.9%,5%,3%,13.2%,8%,3%,-3.6%,5%,30%,8.7%,6%,3%,82.3% (active),-2%,2%,18.9%
Cc1ccc2c(C3Cc4ccccc4N3C(=O)/C=C\C(=O)O)c(C)[nH]c2c1 (configuration not stated),23%,85% (active),87.5% (active),24%,91% (active),88.7% (active),37%,89% (active),92.7% (active),27%,82% (active),90.1% (active),35%,90% (active),90.6% (active),39%,95% (active),89.1% (active)
N#CSC#Cc1ccc(C#CSC#N)cc1,100% (active),98% (active),30.6%,100% (active),96% (active),84.5% (active),100% (active),97% (active),85% (active),99% (active),97% (active),87.5% (active),99% (active),98% (active),88.3% (active),100% (active),98% (active),89.2% (active)
COC(=O)c1ccc2ccccc2c1,5%,15%,47%,-1%,4%,28.1%,1%,4%,22.4%,2%,-4%,24.6%,5%,29%,80.2% (active),5%,11%,34.3%
COC(=O)c1c(C(N)=O)c(C)n(NC(=O)Nc2ccccc2)c1C,25%,93% (active),96.2% (active),24%,95% (active),85.1% (active),41%,94% (active),95% (active),32%,91% (active),81.4% (active),37%,92% (active),86.2% (active),63%,95% (active),87.8% (active)
COc1ccc(-c2nnc(C)nc2-c2ccc(OC)cc2)cc1,3%,-1%,22.1%,-1%,7%,1.2%,3%,19%,23.2%,-6%,-1%,17.6%,14%,41%,81.6% (active),0%,2%,13.2%
C=C1N(S(=O)(=O)c2ccc(C)cc2)C(=O)OCC12CCCC2,-22%,3%,2.2%,-15%,-21%,-1.5%,-21%,9%,20%,-21%,5%,8.9%,-16%,43%,54.2%,-24%,-2%,3.5%
CCOC(=O)C(=O)NNc1ccccc1,22%,89% (active),97.8% (active),3%,82% (active),94.8% (active),13%,61%,98.7% (active),-1%,57%,92.7% (active),17%,96% (active),97.5% (active),31%,95% (active),98.9% (active)
O=CCCCc1cc2c(cc1Br)CCC2,0%,62%,60.9%,14%,62%,70.9% (active),11%,73% (active),64.2%,10%,82% (active),72.2% (active),23%,92% (active),77.5% (active),21%,91% (active),50.4%
COc1ccc(/C=C(/NC(=O)c2ccccc2)C(=O)Nc2ccccc2)cc1OC,-13%,-6%,3.3%,-7%,-12%,16.1%,-6%,-5%,-18.4%,-23%,-24%,50.5%,-6%,9%,-8.25%,-4%,-11%,29.3%
Cc1cccc2c(C(=O)CBr)cc(-c3ccc(Cl)cc3)nc12,54%,91% (active),95.7% (active),89% (active),93% (active),95.3% (active),96% (active),91% (active),95.2% (active),36%,85% (active),85.8% (active),74% (active),92% (active),95% (active),88% (active),90% (active),95.5% (active)
COC(=O)C(Cc1ccccc1OC)NC(=O)C(CC(=O)OCc1ccccc1)NC(=O)OCc1ccccc1 (configuration not stated) (Cbz-Asp(OBn)-[Phe(2-OMe)]-OMe; configuration not given here),-5%,84% (active),51.5%,0%,37%,58.2%,1%,92% (active),65.2%,16%,86% (active),80.5% (active),-1%,84% (active),87.8% (active),0%,84% (active),54.8%
O=C(O)C1OC(Oc2ccc3oc4ccccc4c(=O)c3c2)C(O)C(O)C1O (configuration not stated),-23%,91% (active),48.8%,3%,33%,40.2%,-1%,48%,30.8%,4%,15%,56.5%,10%,64%,47.1%,7%,39%,57.9%
CC(=O)N(N)c1ccccc1,8%,56%,57.5%,0%,42%,32.2%,4%,53%,33.3%,4%,51%,57.7%,7%,77% (active),87.8% (active),20%,87% (active),88.4% (active)
Nn1c2ccccc2c2ccccc21,-106%,-52%,35%,-44%,-53%,11.8%,-32%,-25%,8.1%,-54%,-77%,12%,-72%,-80%,-6%,-78%,6%,75.1% (active)
CC(C)C(=O)N1Cc2cc(Cl)cc(Cl)c2OC(=O)c2ccccc21,18%,3%,71% (active),-1%,17%,36.1%,-13%,3%,43.6%,32%,47%,48.7%,19%,28%,52.9%,4%,11%,57.9%

# From PubChem BioAssay (NCI)
